Experiment [1] is described as follows: MultiTox-Fluor Cytotoxicity Assay - LYMP1-003 - Dead Cells (AID 961).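 Further: cells exposed to compound for 16 h at 37 °C; nearly all actives have a fitted effect of over 70% in size.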 In short, it runs like this:
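Acute toxicity is scored as increased dead-cell protease activity in human lymphoblastoid LYMP1-003 cells after 16 h compound exposure in complete culture medium. Activity is normalized to DMSO basal and 15 uM tetraoctylammonium bromide as full response.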

The nature of experiment [2]: MultiTox-Fluor Cytotoxicity Assay - LYMP1-003 - Live Cells (AID 962).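 Further: cells exposed to compound for 16 hours at 37 °C.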 Further: potency means the concentration at half of the fitted maximal effect. The method in brief:
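LYMP1-003 lymphoblastoid cells, 2500/well in complete medium, treated 16 h at 37 C; live-cell protease cleavage of GF-AFC read by fluorescence (Ex/Em 405/510) after 60 min reagent; AC50 from Hill fits of concentration-response.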

Experiment [3] in a line: Cell Viability - LYMP1-003 - Assay at 40 hr (AID 964). Further: nearly all actives have a fitted effect of over 60% in size. Further: potency means the concentration at half of the fitted maximal effect. In short, it runs like this:
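LYMP1-003 human lymphoblastoid cells, 2500/well, preincubated 5 h at 37 C, then treated with compound for 40 h at 37 C. Intracellular ATP read by CellTiter-Glo luminescence after 30 min at room temperature; AC50 from Hill-equation fits.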

Experiment [4] can be described thus: Cell Viability - LYMP2-003 (AID 965).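 Further: cells exposed to compounds for 24 h before reading; nearly all actives have a fitted effect of over 50% in size.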 Further: potency means the concentration at half of the fitted maximal effect. In short, it runs like this:
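qHTS, human lymphoblastoid line, 2500 cells/well, complete medium. 24 h drug, 37 C. ATP-based luminescent readout; Hill-fit AC50.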

Experiment [5] can be described thus: Cell Viability - LYMP2-004 (AID 966). Further: nearly all actives have a fitted effect of over 65% in size. Further: potency means the concentration at half of the fitted maximal effect. The method in brief: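 Lymphoblastoid LYMP2-004 cells, 2500 per well, were preincubated for 5 hr and then treated with compound for 24 h at 37 C in complete medium. Viability was read as cellular ATP by CellTiter-Glo luminescence, and AC50 values were taken from Hill fits to concentration-response data.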
Experiment [6] in a line: Cell Viability - LYMP2-005 (AID 967). Further: potency means the concentration at half of the fitted maximal effect. In short, it runs like this: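 Luciferase-based ATP quantitation served as the viability measure in human lymphoblastoid LYMP2-005 cells exposed to test compounds for 24 h at 37 C in complete culture medium. Potency (AC50) was obtained by fitting concentration-response curves with the Hill equation.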
The nature of experiment [7]: Cell Viability - LYMP2-011 (AID 969). Further: nearly all actives have a fitted effect of over 60% in size. Further: potency means the concentration at half of the fitted maximal effect. The method in brief:
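2500 cells/well in complete medium, compound-treated 24 h at 37 C. Viability read as intracellular ATP by CellTiter-Glo luminescence after 30 min at room temperature. AC50 from Hill fits of qHTS concentration-response data.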

Experiment [8] is described as follows: Cell Viability - LYMP2-013 (AID 970). Further: nearly all actives have a fitted effect of over 55% in size. Further: potency means the concentration at half of the fitted maximal effect. In short, it runs like this: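 Human lymphoblastoid LYMP2-013 cells, 2500/well, treated 24 h at 37 C in complete medium; viability as intracellular ATP by CellTiter-Glo luminescence after 30 min. AC50 from Hill fits of qHTS concentration-response.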
A short description of experiment [9]: Cell Viability - LYMP2-015 (AID 971). Further: nearly all actives have a fitted effect of over 55% in size. Further: potency means the concentration at half of the fitted maximal effect. In short, it runs like this: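 LYMP2-015 human lymphoblastoid cells (2500/well) in complete medium, compound-treated 24 h at 37 C; viability read as cellular ATP by CellTiter-Glo luminescence after 30 min at room temperature. AC50 from Hill-equation fits of qHTS concentration-response data.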
Experiment [10] can be described thus: Cell Viability - LYMP2-017 (AID 972). Further: nearly all actives have a fitted effect of over 55% in size. Further: potency means the concentration at half of the fitted maximal effect. The method in brief: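 LYMP2-017 human lymphoblastoid cells (2500/well) settled 5 hr at 37 C, then exposed to compound 24 hr at 37 C in complete medium. Viability taken as intracellular ATP by CellTiter-Glo luminescence after 30 min at RT; AC50 from Hill fits.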
Experiment [11] in a line: Cell Viability - LYMP2-019 (AID 973). Further: nearly all actives have a fitted effect of over 55% in size. Further: potency means the concentration at half of the fitted maximal effect. In short, it runs like this: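 Human lymphoblastoid LYMP2-019 cells (2500/well) preincubated 5 h at 37 C, then treated 24 h at 37 C in complete medium. Viability by CellTiter-Glo ATP luminescence after 30 min at room temperature; AC50 from Hill fits.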
Experiment [12] is described as follows: Cell Viability - LYMP2-021 (AID 974). Further: potency means the concentration at half of the fitted maximal effect. The method in brief:
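Human lymphoblastoid LYMP2-021 cells, 2500/well in complete medium, treated 24 hours at 37 C. Intracellular ATP by CellTiter-Glo luminescence (30 min, RT); AC50 from Hill fits of concentration-response.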

The nature of experiment [13]: Cell Viability - LYMP2-023 (AID 975). Further: nearly all actives have a fitted effect of over 55% in size. Further: potency means the concentration at half of the fitted maximal effect. The method in brief:
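LYMP2-023 human lymphoblastoid cells, 2500/well, preincubated 5 hr at 37 C, then compound-treated 24 hr at 37 C in complete medium. CellTiter-Glo luminescence (ATP) after 30 min at room temperature; AC50 from Hill-equation fits; tetraoctylammonium bromide positive control.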

Experiment [14] can be described thus: Cell Viability - LYMP2-025 (AID 976). Further: potency means the concentration at half of the fitted maximal effect. In short, it runs like this: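 Human lymphoblastoid LYMP2-025 cells, 2500/well, exposed 24 h at 37 C in complete medium in 1536-well qHTS. Viability as cellular ATP by CellTiter-Glo luminescence; AC50 from Hill fits of concentration-response data.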
The nature of experiment [15]: Cell Viability - LYMP2-002 (AID 977).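 Further: compound exposure lasted 24 h at 37 °C.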 Further: potency means the concentration at half of the fitted maximal effect. The method in brief: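 Human lymphoblastoid LYMP2-002 cells, 2500 per well, exposed to compounds for 24 h at 37 C in complete medium; viability read as intracellular ATP by CellTiter-Glo luminescence, AC50 from Hill fits.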
Experiment [16] can be described thus: Cell Viability - LYMP2-006 (AID 978). Further: nearly all actives have a fitted effect of over 60% in size. Further: potency means the concentration at half of the fitted maximal effect. In short, it runs like this: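 In this cytotoxicity screen, the human lymphoblastoid line grew in complete medium with test compounds for 24 hr at 37 C. Cellular ATP served as the viability signal.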
The nature of experiment [17]: Cell Viability - LYMP2-007 (AID 979).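 Further: cells exposed to compound for 24 h before reading; nearly all actives have a fitted effect of over 60% in size.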 Further: potency means the concentration at half of the fitted maximal effect. In short, it runs like this: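 Human lymphoblastoid LYMP2-007 cells (2500/well) preincubated 5 h at 37 C, then treated 24 h at 37 C in complete medium. Viability by CellTiter-Glo ATP luminescence after 30 min at room temperature; AC50 from Hill fits.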
Experiment [18] is described as follows: Cell Viability - LYMP2-008 (AID 980). Further: nearly all actives have a fitted effect of over 60% in size. Further: potency means the concentration at half of the fitted maximal effect. The method in brief:
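LYMP2-008 lymphoblastoid cells (2500/well) plated 5 h, then treated 24 h at 37 C in complete medium. Viability read as intracellular ATP by CellTiter-Glo luminescence after 30 min at room temperature; AC50 from Hill fits.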

Experiment [19] can be described thus: Cell Viability - LYMP2-010 (AID 981). Further: nearly all actives have a fitted effect of over 55% in size. Further: potency means the concentration at half of the fitted maximal effect. In short, it runs like this:
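Human lymphoblastoid LYMP2-010 cells (2500/well) treated 24 h at 37 C in complete medium; viability read as intracellular ATP by CellTiter-Glo luminescence. AC50 from Hill fits of concentration-response data; tetraoctylammonium bromide positive control.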

Experiment [20] can be described thus: Cell Viability - LYMP2-012 (AID 982). Further: potency means the concentration at half of the fitted maximal effect.

Structures are written as SMILES. Records with an inconclusive call do not appear. The source made the active and inactive calls. The call rests on the fitted dose curve; in most records, active means well fitted curve in the direction sought with a large enough effect; inconclusive means small, poorly fitted or top-dose-only effect, or another doubt; inactive means no such curve, though single readings can be large; an effect the other way counts as inactive or inconclusive.

On to `Cc1ccnc2c1NC(=O)c1cccnc1N2C1CC1`, for which, in experiment [1], the result was inactive. Moreover, the Potency result in experiment [2], in [3], in experiment [4], in [5], in experiment [6] and in [7] was “inactive” in each case. In addition, the Potency result in experiment [8], in experiment [9], in [10], in experiment [11], in experiment [12] and in [13] was “inactive” in each case. The Potency entry in experiment [14], in [15], in experiment [16], in [17], in experiment [18] and in [19] was “inactive” in each case. Also, in [20], the Potency result was “inactive”.
As to `CC1=NN(c2ccccc2)C(=O)C1`, the result in experiment [1] was inactive. In addition, the Potency result in experiment [2], in experiment [3], in experiment [4], in [5], in experiment [6] and in [7] was “inactive” throughout. For the same compound, the Potency result in experiment [8], in experiment [9], in experiment [10], in experiment [11], in [12] and in experiment [13] was “inactive” throughout. Besides, the Potency entry in experiment [14], in [15], in experiment [16], in [17], in experiment [18] and in experiment [19] was “inactive” in each case. Besides, in experiment [20], the Potency result was “inactive”.
For `N=C(N)c1ccc(OCCCCCOc2ccc(C(=N)N)cc2)cc1`, the compound was called inactive in experiment [1]. The Potency entry in experiment [2], in experiment [4], in experiment [5], in [13] and in experiment [14] was “inactive” throughout. Also, the Potency in [3], in experiment [17] and in experiment [19] was 39800 nM (active) throughout.
`COc1ccc2cc3[n+](cc2c1OC)CCc1cc2c(cc1-3)OCO2`: the compound was classed as inactive in experiment [1]. The Potency result in [2], in experiment [4], in experiment [5], in [7], in experiment [13] and in [14] was “inactive” each time. The Potency entry in [15] is “inactive”.
Take `CC(=O)[C@H]1CC[C@H]2[C@@H]3CCC4=CC(=O)CC[C@]4(C)[C@H]3CC[C@]12C`: the Potency result in experiment [2] and in experiment [16] was “inactive” in each case.
For the compound `Cc1nnc(NS(=O)(=O)c2ccc(N)cc2)s1`, in experiment [1], the compound was called inactive. Further, the Potency result in [2], in experiment [3], in experiment [4], in experiment [5], in experiment [6] and in [7] was “inactive” in each case. Also, the Potency result in [8], in [9], in experiment [10], in [11], in experiment [12] and in experiment [13] was “inactive” in each case. The Potency result in experiment [14], in experiment [15], in experiment [16], in experiment [17], in experiment [18] and in experiment [19] was “inactive” each time. Moreover, the Potency result in experiment [20] is “inactive”.
As for `Cc1noc(NS(=O)(=O)c2ccc(N)cc2)c1C`, the result in experiment [1] was inactive. The Potency entry in [2], in experiment [3], in [4], in experiment [5], in experiment [6] and in experiment [7] was “inactive” each time. The Potency result in [8], in [9], in experiment [10], in experiment [11], in experiment [12] and in [13] was “inactive” each time. In addition, the Potency result in [14], in [15], in experiment [16], in experiment [17], in experiment [18] and in [19] was “inactive” in each case. Further, the Potency entry in [20] was “inactive”.
As to `CCc1cc(C(N)=S)ccn1`, the compound was called inactive in experiment [1]. In addition, the Potency entry in experiment [2], in [3], in [4], in [5], in experiment [6] and in [7] was “inactive” in each case. Besides, the Potency result in [8], in experiment [9], in experiment [10], in experiment [11], in [12] and in experiment [13] was “inactive” each time. Further, the Potency entry in experiment [14], in experiment [15], in experiment [16], in [17], in [18] and in experiment [19] was “inactive” each time. The Potency result in experiment [20] is “inactive”.
On to `NC(N)=NC(N)=NCCc1ccccc1`, for which the call in [1] was inactive. The Potency entry in [2], in experiment [3], in experiment [4], in experiment [7], in [8] and in [10] was “inactive” each time. The Potency entry in experiment [12], in experiment [13], in experiment [14], in experiment [15], in [16] and in experiment [17] was “inactive” each time. Also, the Potency result in [18], in experiment [19] and in experiment [20] was “inactive” in each case.
Regarding `CN(C)c1ccc(C(=C2C=CC(=[N+](C)C)C=C2)c2ccc(N(C)C)cc2)cc1`, the Potency was 15800 nM (active) in experiment [2]; 2510 nM (active) in experiment [3]; 3160 nM (active) in experiment [4]; 1580 nM (active) in experiment [5]; 2510 nM (active) in experiment [6]; 2510 nM (active) in [7]. Besides, the Potency in experiment [8] is 3980 nM (active); in experiment [9], 2510 nM (active); in [10], 3980 nM (active); in experiment [11], 3160 nM (active); in experiment [12] it was 2510 nM (active); in [13], 3160 nM (active). Besides, the Potency is 6310 nM (active) in experiment [14]; 2510 nM (active) in [15]; 3160 nM (active) in experiment [16]; 2510 nM (active) in experiment [17]; 2000 nM (active) in [18]; 1260 nM (active) in [19]. The Potency in experiment [20] is 1000 nM (active).

For the origin of these results see PubChem BioAssay (NCATS).
